Reference: PubChem BioAssay (EPA / NIEHS)
Inconclusive results are not listed. Activity calls are given as the source filed them. Rule for the calls, unless noted: active = hit-call score of the fitted dose curve at least 0.9, where 1 is the maximum; inactive = score below 0.9.

Columns and labels:
[1] = CCTE_Simmons_MITO_max_resp_rate: CCTE's HepG2 Seahorse XF Respirometric Screening Assay at Maximal Respiratory State [uncoupled], Simmons Lab (AID 2284002); details: actives raise or lower the signal
Outline: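 HepG2 oxygen consumption measured on Seahorse XF after FCCP uncoupling, following test compound injection; 7 concentrations from 125 nM to 100 uM final. Readings every 6 min over 72 min, three biological replicates; bidirectional fit versus DMSO.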

[2] = CCTE_Simmons_MITO_viability: CellTiter-Glo Viability Assessment for CCTE's HepG2 Seahorse XF Respirometric Screening Assay [post-hoc], Simmons Lab (AID 2284007; active = hit-call score of the fitted dose curve at least 0.9, where 1 is the maximum;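 for AC50: cells exposed to chemical for 90 min before the ATP read; actives lower ATP signal relative to DMSO baseline meaning reduced viability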)
Outline: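 HepG2 cells from the Seahorse XF respirometry run were exposed 90 min to a 7-point series, 125 nM–100 uM final, DMSO vehicle; ATP content then read by luciferase luminescence. Three biological replicates, technical singles; loss of signal fitted versus DMSO.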

[3] = CCTE_Harrill_HTTr_Viability_MCF7: CCTE's 6-hour Cell Viability Assessment for the High-Throughput Transcriptomics (HTTr) Platform, in MCF-7 cells cultured in DMEM + 10% fetal bovine serum, Harrill Lab (AID 2284010)
Outline: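 Membrane integrity was scored by high-content imaging of propidium iodide dye exclusion after a 6 h exposure across an eight-point dilution series. Data were fitted bidirectionally relative to DMSO as negative control and baseline.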

[4] = CCTE_Harrill_HTTr_Apoptosis_MCF7: CCTE's 6-hour Apoptosis Assessment for the High-Throughput Transcriptomics (HTTr) Platform, in MCF-7 cells cultured in DMEM + 10% fetal bovine serum, Harrill Lab (AID 2284011)
Outline: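 MCF-7 cells in DMEM + 10% FBS exposed 6 h to chemicals over an eight-point dilution series. Caspase-3/7 activation imaged by high-content CellEvent Green staining; fitted bidirectionally versus DMSO.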

[5] = molecular target: Ratio of Nucleoli Translocation and Cytoplasm, AR (gene 367) (UniProt P10275); assay: UPITT_HCI_U2OS_AR_TIF2_Nucleoli_Cytoplasm_Ratio_Agonist: University of Pittsburgh U2OS Androgen Receptor-Transcriptional Intermediary Factor 2 (AR-TIF2) Agonism High Content Imaging Assay for Ratio of Nucleoli Translocation and Cytoplasm (AID 2284000; active = hit-call score of the fitted dose curve at least 0.9, where 1 is the maximum;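 note: hits raise the red nucleolar to cytoplasm ratio above vehicle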)
Outline: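 Read-out first: nucleolar-to-cytoplasm ratio of red (AR-RFP) signal, quantified by high-content imaging in U2OS cells co-expressing TIF2-GFP. Activity is scored as signal increase over DMSO. Single-point screening used 20 uM final (0.2% DMSO).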

[6] = CCTE_Simmons_MITO_inhib_resp_rate: CCTE's HepG2 Seahorse XF Respirometric Screening Assay at Inhibited Respiratory State [full ETC block], Simmons Lab (AID 2284006); details: actives raise or lower the signal
Outline: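 HepG2 cells on Seahorse XF96; oxygen consumption measured after test compound, then FCCP, then rotenone/antimycin A injections over 72 min. Test chemicals at 7 concentrations, 125 nM–100 uM final. OCR fitted bidirectionally versus DMSO.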

[7] = CCTE_Shafer_MEA_acute_spike_number: CCTE's Neural Acute Assay for Total Number of Spikes, Shafer Lab (AID 2284008);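 for AC50: curve fitted for decrease in spike count so AC50 reflects inhibitors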
Outline: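 Rat primary cortical neurons on 48-well MEA plates, DIV 13 or 15, at 37 C. 40 min baseline then 40 min with compound (0.03-40 uM); spikes detected at 8x rms noise, expressed as percent change from baseline.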

[8] = CCTE_Shafer_MEA_acute_firing_rate_mean: CCTE's Neural Acute Assay for Mean Firing Rate, Shafer Lab (AID 2284009);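 note: analyzed for loss of signal so actives lower firing rate relative to DMSO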
Outline: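 Percent change in well-mean firing rate was derived from extracellular spikes detected at 8x rms noise (300-5000 Hz band-pass) before and after a 40-min compound exposure. Cultures were primary rat cortical neurons, tested at 0.03-40 uM.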

[9] = CCTE_Harrill_HTTr_CellCount_MCF7: CCTE's Cell Proliferation Assessment for the High-Throughput Transcriptomics (HTTr) Platform, Harrill Lab (AID 2284012; active = hit-call score of the fitted dose curve at least 0.9, where 1 is the maximum;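 note: cells exposed to compound for six hours; intended direction is loss of nuclei count meaning fewer cells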)
Outline: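 MCF-7 cells were exposed for 6 h to an eight-point dilution series; Hoechst-labeled nuclei were counted by high content imaging. Curves were fitted bidirectionally against DMSO as negative control and baseline, with signal loss indicating reduced cell count.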

[10] = CCTE_Shafer_MEA_acute_burst_number: CCTE's Neural Acute Assay for Single-Electrode Bursts, Shafer Lab (AID 2284013)
Outline: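 Spontaneous network activity of primary rat cortical neurons was recorded extracellularly on microelectrode arrays at 37 C, with 40-min periods before and during exposure to 0.03-40 uM compound on DIV 13 or 15.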

[11] = CCTE_Shafer_MEA_acute_burst_duration_mean: CCTE's Neural Acute Assay for Mean Burst Duration, Shafer Lab (AID 2284014);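 note: hits are decreases in mean burst duration relative to DMSO controls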
Outline: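 Read-out is the per-well percent change in mean burst duration (first to last spike within a single-electrode burst) between 40-min recordings before and after compound. Cultures were primary rat cortical neurons on MEAs, dosed at 0.03-40 uM on DIV 13 or 15.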

[12] = CCTE_Shafer_MEA_acute_per_burst_spike_number_mean: CCTE's Neural Acute Assay for Average Number of Spikes Per Burst, Shafer Lab (AID 2284015);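 note: hits are decreases in mean spikes per burst versus baseline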
Outline: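 Percent change in mean spikes per single-electrode burst is compared between a 40 min baseline and a 40 min recording with compound (0.03-40 uM). Cultures were rat cortical neurons on MEA plates at DIV 13 or 15, recorded at 37 C, with DMSO as the negative control.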

[13] = CCTE_Shafer_MEA_acute_interburst_interval_mean: CCTE's Neural Acute Assay for Mean Interburst Interval, Shafer Lab (AID 2284016);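 note: percent change of mean interburst interval versus each well's own pre-dose baseline; curves fitted for decrease in interburst interval relative to DMSO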
Outline: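 Percent change in mean single-electrode interburst interval was calculated per well from 40 min recordings before and after compound (0.03-40 uM). Recordings were made at 37 C on rat cortical cultures at DIV 13 or 15, with spikes detected at 8x rms threshold.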

[14] = CCTE_Shafer_MEA_acute_burst_percentage_mean: CCTE's Neural Acute Assay for Percentage of Spikes in a Burst, Shafer Lab (AID 2284017);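 for AC50: curve fitted for loss of signal so potency reflects decreased burst percentage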
Outline: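 Well-level mean burst percentage from a 40-min recording after compound (0.03-40 uM) expressed as percent change from a 40-min baseline at 37C. Cultures: primary rat cortical neurons on MEA, dosed on DIV 13 or 15; fitted downward relative to DMSO.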

[15] = CCTE_Shafer_MEA_acute_burst_percentage_std: CCTE's Neural Acute Assay for Standard Deviation of Burst Percentage, Shafer Lab (AID 2284018);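 note: fitted in the negative direction so actives lower burst percentage SD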
Outline: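 Value is percent change from baseline in the across-electrode SD of spikes-in-bursts percentage, wells with >/= 10 active electrodes. Acute 40-min exposure to 0.03-40 uM on DIV 13 or 15 rat cortical cultures, recorded at 37 C after 40-min baseline.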

[16] = CCTE_Shafer_MEA_acute_per_network_burst_spike_number_mean: CCTE's Neural Acute Assay for Average Number of Spikes in a Network Burst, Shafer Lab (AID 2284019);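 for AC50: curve fitted for loss of signal so actives reduce spikes per network burst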
Outline: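 Read-out is mean spike count per network burst, taken as percent change between a 40-min pre-exposure and a 40-min post-exposure recording per well. Rat primary cortical neurons on MEAs at 37 C, DIV 13 or 15; compounds at 0.03-40 uM.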

[17] = CCTE_Shafer_MEA_acute_per_network_burst_spike_number_std: CCTE's Neural Acute Assay for Standard Deviation of Number of Spikes in a Network Burst, Shafer Lab (AID 2284020);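 note: fitted for decrease in spike-number SD versus DMSO so actives lower it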
Outline: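 Spontaneous network activity of primary rat cortical neurons is recorded extracellularly before and after a 40-min compound exposure (0.03-40 uM) at 37 C. The endpoint is the well's percent change in burst spike-number SD.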

[18] = CCTE_Shafer_MEA_acute_per_network_burst_electrodes_number_mean: CCTE's Neural Acute Assay for Mean Number of Electrodes in a Network Burst, Shafer Lab (AID 2284021);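 note: curves fitted for decreases only so hits reduce electrodes per burst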
Outline: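 Rat primary cortical neurons on 48-well MEAs, DIV 13 or 15, were treated at 0.03-40 uM. Spikes were detected at 8x rms noise and recorded at 37 C. The mean electrodes per network burst in a 40 min exposure recording was expressed as percent change from a 40 min baseline.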

[19] = molecular target: Nucleoli Translocation, AR (gene 367) (UniProt P10275); assay: UPITT_HCI_U2OS_AR_TIF2_Nucleoli_Agonist: University of Pittsburgh U2OS Androgen Receptor-Transcriptional Intermediary Factor 2 (AR-TIF2) Agonism High Content Imaging Assay for Nucleoli Translocation (AID 2283998; active = hit-call score of the fitted dose curve at least 0.9, where 1 is the maximum)
Outline: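 U2OS cells expressing RFP-tagged human AR and GFP-tagged TIF2; red fluorescence in nucleoli quantified by high-content imaging. Primary screen at 20 uM final (0.2% DMSO); concentration-response 0.195–50 uM (0.5% DMSO), fitted upward versus DMSO.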

[20] = molecular target: Ratio of Nucleoli Translocation and Cytoplasm, AR (gene 367) (UniProt P10275); assay: UPITT_HCI_U2OS_AR_TIF2_Nucleoli_Cytoplasm_Ratio_Antagonist: University of Pittsburgh U2OS Androgen Receptor-Transcriptional Intermediary Factor 2 (AR-TIF2) Antagonism High Content Imaging Assay for Ratio of Nucleoli Translocation and Cytoplasm (AID 2283999; active = hit-call score of the fitted dose curve at least 0.9, where 1 is the maximum;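 note: antagonists lower the DHT-driven ratio of nucleolar to cytoplasmic red signal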)
Outline: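 U2OS cells expressing RFP-tagged human AR and GFP-tagged TIF2; compounds tested at 20 uM final (0.2% DMSO) in primary screen, 0.195–50 uM (0.5% DMSO) for concentration response. Readout: nucleolar-to-cytoplasmic red fluorescence ratio by high-content imaging, fitted relative to DHT.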

Measured: AC50

Nucleoli Translocation, AR (gene 367), sequence (P10275 whole entry, looked up): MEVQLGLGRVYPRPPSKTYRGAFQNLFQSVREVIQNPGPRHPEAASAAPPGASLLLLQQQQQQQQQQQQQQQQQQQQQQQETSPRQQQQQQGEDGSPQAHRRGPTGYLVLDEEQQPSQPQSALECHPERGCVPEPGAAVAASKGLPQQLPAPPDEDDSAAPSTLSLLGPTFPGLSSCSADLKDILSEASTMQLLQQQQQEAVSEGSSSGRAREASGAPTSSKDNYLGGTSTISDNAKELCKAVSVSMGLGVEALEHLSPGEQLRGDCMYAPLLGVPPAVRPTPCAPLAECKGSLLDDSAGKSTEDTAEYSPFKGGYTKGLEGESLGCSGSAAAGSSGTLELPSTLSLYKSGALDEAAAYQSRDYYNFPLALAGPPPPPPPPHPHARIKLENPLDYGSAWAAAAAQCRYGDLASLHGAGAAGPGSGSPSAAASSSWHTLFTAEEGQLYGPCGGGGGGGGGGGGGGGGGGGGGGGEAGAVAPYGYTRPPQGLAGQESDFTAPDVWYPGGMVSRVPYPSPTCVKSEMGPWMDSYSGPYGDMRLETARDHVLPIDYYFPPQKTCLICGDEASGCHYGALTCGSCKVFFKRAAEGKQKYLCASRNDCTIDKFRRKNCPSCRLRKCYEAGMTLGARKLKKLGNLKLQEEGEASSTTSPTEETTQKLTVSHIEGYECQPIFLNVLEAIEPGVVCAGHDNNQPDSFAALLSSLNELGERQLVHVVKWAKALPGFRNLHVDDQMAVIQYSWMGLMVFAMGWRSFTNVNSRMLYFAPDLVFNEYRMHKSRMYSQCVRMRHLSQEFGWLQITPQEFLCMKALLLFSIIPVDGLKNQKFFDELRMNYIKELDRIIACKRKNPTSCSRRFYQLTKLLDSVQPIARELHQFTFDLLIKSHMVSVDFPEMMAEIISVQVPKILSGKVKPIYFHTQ
Ratio of Nucleoli Translocation and Cytoplasm, AR (gene 367), sequence (P10275 whole entry, looked up): as above

CCN(CC)C(=O)C(C)Oc1cccc2ccccc12 (stereo unspecified)
inactive: [3] | [4]
active: [1] 32.7 µM | [2] 50 µM

CCOP(=O)(OCC)Oc1nc(Cl)c(Cl)cc1Cl
active: [1] 49.8 µM | [2] 10.7 µM | [7] 3.95 µM | [8] 3.95 µM | [11] 0.00298 µM | [12] 0.00298 µM | [14] 34.9 µM | [15] 32.5 µM | [16] 0.00674 µM | [18] 0.0114 µM
inactive: [5] | [6] | [3] | [4] | [9] | [10] | [13] | [17]

CC(C)(C)C(=O)C(Oc1ccc(Cl)cc1)n1cncn1 (stereo unspecified)
inactive: [6] | [2] | [3] | [4] | [9]
active: [1] 47.2 µM

N#Cc1c[nH]cc1-c1cccc2c1OC(F)(F)O2
active: [7] 4.28 µM | [8] 4.27 µM | [12] 20 µM | [14] 20 µM | [15] 32.4 µM | [17] 20 µM
not listed: [1] | [5] | [9] | [19] | [20]
inactive: all other assays above

COC(=O)c1c(C(F)F)nc(C(F)(F)F)c(C2=NCCS2)c1CC(C)C
inactive: [19] | [5] | [3] | [4] | [9]

Cc1cnc(C2=NC(C)(C(C)C)C(=O)N2)c(C(=O)O)c1 (stereo unspecified)
inactive: [19] | [5] | [3] | [4] | [9]

Cc1ccc(N=CN(C)C=Nc2ccc(C)cc2C)c(C)c1
active: [7] 0.126 µM | [8] 0.125 µM | [11] 4.21 µM | [12] 0.308 µM | [13] 0.16 µM | [16] 0.427 µM | [17] 4.1 µM
not listed: [2] | [5] | [19] | [20]
inactive: all other assays above

CC(C)N1C(=O)c2ccccc2NS1(=O)=O
not listed: [1] | [2] | [5] | [6] | [19] | [20]
inactive: all other assays above

COCC(=O)N(c1c(C)cccc1C)C(C)C(=O)OC (stereo unspecified)
not listed: [2] | [5] | [9] | [19] | [20]
inactive: all other assays above

CCCCC(O)(Cn1cncn1)c1ccc(Cl)cc1Cl (stereo unspecified)
active: [19] 78.4 µM | [5] 77.3 µM | [1] 60.5 µM | [2] 10.1 µM
inactive: all other assays above

CC(C)N1C(=O)N(c2ccccc2)CSC1=NC(C)(C)C
active: [7] 5.21 µM | [8] 5.27 µM | [10] 4.94 µM | [12] 20 µM | [14] 20 µM | [16] 13.5 µM | [17] 17.6 µM | [18] 17.4 µM
not listed: [2]
inactive: all other assays above

O=C1C2CC=CCC2C(=O)N1SC(Cl)(Cl)Cl (stereo unspecified)
inactive: [6] | [2] | [3] | [4] | [9]
active: [1] 67.8 µM

Nc1c(Cl)c(F)nc(OCC(=O)O)c1Cl
not listed: [2]
inactive: all other assays above

CC(C)=CC1C(C(=O)OCc2coc(Cc3ccccc3)c2)C1(C)C (stereo unspecified)
active: [13] 31.2 µM | [14] 15 µM | [15] 20 µM | [17] 20 µM | [18] 8.62 µM
not listed: [2] | [5] | [9] | [19] | [20]
inactive: all other assays above

CCNP(=S)(OC)O/C(C)=C/C(=O)OC(C)C (stereo unspecified)
inactive: [6] | [2] | [3] | [4] | [9]
active: [1] 18.1 µM

CCCCOCN(C(=O)CCl)c1c(CC)cccc1CC
inactive: [19] | [5] | [3] | [4] | [9]
active: [20] 11 µM

Cc1c(COC(=O)[C@@H]2[C@H](/C=C(\Cl)C(F)(F)F)C2(C)C)cccc1-c1ccccc1
active: [11] 1.47 µM | [14] 0.756 µM | [17] 0.931 µM
not listed: [5] | [19] | [20]
inactive: all other assays above
